# Laboratory results published in PubChem BioAssay AID602362 (National Center for Advancing Translational Sciences (NCATS), 2012).
# Some of the results follow. Results filed as inconclusive are left out. Calls of active or inactive are those of the source. Calls follow the shape of the dose curve; as a rule, active = well fitted inhibition curve with a large enough effect; inconclusive = small, poorly fitted or top-dose-only effect; inactive = no such curve, though single readings can be large or run the other way.
# Biological target: 4'-phosphopantetheinyl transferase Sfp (Bacillus subtilis (strain 168)) (UniProt P39135)
# Experiment: qHTS Assay for Inhibitors of Bacillus subtilis Sfp phosphopantetheinyl transferase (PPTase): Gel Based Assay
# Settings: purified Sfp PPTase, gel-based product detection
# From the text: The covalent attachment of a phosphopantetheinyl (4'-PP) arm to a variety of synthases and other proteins is a key posttranslational protein modification. The 4'-PP is installed on the proteins post-translationally from coenzyme A (CoA) on a conserved serine residue by action of phosphopantetheinyl transferase (PPTase) enzymes. Phosphopantetheinylation is essential for synthase activity, and removal of the PPTase gene precludes natural product synthesis in microorganisms, or in the case of fatty acid biosynthesis, renders the organism unviable. PPTase enzymes belong to a distinct structural superfamily. Within bacteria, these enzymes are grouped into two classes based upon primary structure, the AcpS-Type and Sfp-Type PPTases. […]
# In search of small molecule Sfp-PPTase inhibitors, a fluorescence quenching assay was developed for detection of Bacillus subtilis Sfp-PPTase enzymatic activity in a miniaturized high-throughput format. […]
# In this assay, compounds were evaluated by monitoring of fluorescence transfer to whole carrier protein substrates via polyacrylamide gel electrophoresis. […]
# The SDS-PAGE based assay detects the direct incorporation of a fluorescent label into a carrier protein substrate. […] The images are analysed by fluorescent densometry using the ImageJ software package available from the NIH.
row,SMILES,Potency
1,COc1ccnc(NC(=S)N2CCN(c3ncc(C(F)(F)F)cc3Cl)CC2)c1,2140 nM (active)
2,Cc1cc(C)nc(NC(=S)N2CCN(c3ccc(Cl)cc3C(F)(F)F)CC2)c1,1070 nM (active)
